For nine molecules, growth results are on record in PubChem BioAssay (NCI).

The panel holds about 83,000 compounds, 20% with a hit somewhere; the sample as a whole holds those more often.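 Growth was measured after 48 h exposure to one concentration of compound in 96-well plates. Values under 10 count as active.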 Unmarked numbers belong to inactive results. Activity calls are given as the source filed them.

Test systems include RPMI-8226 leukemia; OVCAR-8 ovarian; OVCAR-5 ovarian; OVCAR-4 ovarian; SK-OV-3 ovarian; IGROV1 ovarian; HS 578T breast; NCI/ADR-RES ovarian; T-47D breast; BT-549 breast; MDA-MB-435 melanoma; SW-620 colon; MCF7 breast; HCT-116 colon; HCC-2998 colon; KM12 colon.
Test in all cases: NCI-60 one-dose screen, 48 h (100 = growth as untreated, 0 = no growth, -100 = all killed)
Settings in all cases: 10 µM unless noted

Take `O=c1cc(-c2ccccc2)nc2sc(-c3c[nH]c4ccc(F)cc34)nn12`: the growth in the assay with RPMI-8226 leukemia is 71.9%; with OVCAR-8 ovarian it was 62%; with OVCAR-5 ovarian, 77.2%; in the assay with OVCAR-4 ovarian it was -14.1% (active); with SK-OV-3 ovarian, 56.6%; in the assay with IGROV1 ovarian, 85.4%. Also, the growth in the assay on HS 578T breast is -4.32% (active); in the assay on NCI/ADR-RES ovarian, 60.6%; in the assay on T-47D breast it was 27.2%; in the assay on BT-549 breast it was 56.7%; with MDA-MB-435 melanoma, 63.7%; with SW-620 colon, 60.9%. Moreover, the growth with MCF7 breast is 57.9%; in the assay with HCT-116 colon, 57.2%; in the assay with HCC-2998 colon it was 83.4%; with KM12 colon it was 84.2%.
As to `Cc1ccccc1/C=C/c1nn2c(-c3ccoc3C)nnc2s1`, the growth in the assay with RPMI-8226 leukemia is 91.4%; in the assay with OVCAR-8 ovarian, 97.1%; with OVCAR-5 ovarian, 100%; in the assay with OVCAR-4 ovarian, 99.6%; in the assay with SK-OV-3 ovarian it was 118%; in the assay with IGROV1 ovarian, 107%. Besides, the growth in the assay on HS 578T breast is 111%; with NCI/ADR-RES ovarian, 93.7%; in the assay with T-47D breast, 90.5%; in the assay with BT-549 breast, 111%; in the assay with MDA-MB-435 melanoma, 96.3%; in the assay with SW-620 colon it was 104%. Besides, the growth in the assay on MCF7 breast is 83.9%; with HCT-116 colon, 106%; in the assay on HCC-2998 colon, 108%; in the assay on KM12 colon, 105%.
`Cn1cc(-c2nn3cc(-c4cccnc4)nc3s2)c2cc(F)ccc21`: the growth in the assay on RPMI-8226 leukemia was 93.9%; in the assay with OVCAR-8 ovarian, 81.8%; in the assay with OVCAR-5 ovarian, 91.5%; in the assay with OVCAR-4 ovarian it was 104%; in the assay with SK-OV-3 ovarian, 77.4%; in the assay on IGROV1 ovarian it was 74.5%. The growth with HS 578T breast is 84.6%; in the assay with NCI/ADR-RES ovarian, 75.7%; in the assay on T-47D breast it was 65%; in the assay with BT-549 breast, 92%; in the assay with MDA-MB-435 melanoma, 29.7%; in the assay on SW-620 colon, 80.3%. Moreover, the growth in the assay on MCF7 breast is 37.8%; in the assay with HCT-116 colon it was 91%; in the assay on HCC-2998 colon it was 96.6%; in the assay with KM12 colon, 76.4%.
For `COc1ccc([C@@H]2[C@@H](O)C(=O)N2c2cc(OC)c(OC)c(OC)c2)cc1`, the growth was 20.3% in the assay with RPMI-8226 leukemia; 2.57% (active) with OVCAR-8 ovarian; 24.8% in the assay with OVCAR-5 ovarian; 59.3% in the assay with OVCAR-4 ovarian; 37.2% in the assay with SK-OV-3 ovarian; 27.9% with IGROV1 ovarian. Also, the growth in the assay with HS 578T breast was 10.6%; in the assay with NCI/ADR-RES ovarian, 13.9%; in the assay on T-47D breast, 67.1%; in the assay with BT-549 breast, -13.4% (active); with MDA-MB-435 melanoma, -28.6% (active); in the assay with SW-620 colon, 19.4%. The growth in the assay on MCF7 breast was 11.9%; in the assay on HCT-116 colon it was 3.82% (active); in the assay with HCC-2998 colon, 21.8%; in the assay on KM12 colon, 14%.
For the molecule `COc1cc2c3c(n(CCCNC4CCCC4)c(=O)c2cc1OC)-c1cc2c(cc1C3=O)OCO2`, the growth with RPMI-8226 leukemia was -40.1% (active); in the assay on OVCAR-8 ovarian it was -70.2% (active); with OVCAR-5 ovarian it was -81.3% (active); with OVCAR-4 ovarian it was 71.9%; in the assay on SK-OV-3 ovarian it was 80.7%; with IGROV1 ovarian, -48.7% (active). For the same molecule, the growth with HS 578T breast was 93.3%; in the assay with NCI/ADR-RES ovarian it was 51.9%; with T-47D breast, 86%; with BT-549 breast it was 74.8%; in the assay on MDA-MB-435 melanoma it was -49.6% (active); in the assay with SW-620 colon, -83.6% (active). The growth was -74.8% (active) with MCF7 breast, -90.9% (active) with HCT-116 colon, 23.2% in the assay with HCC-2998 colon and 65.6% in the assay with KM12 colon.
Take `Cc1cc(=O)n2nc(-c3c[nH]c4ccccc34)sc2n1`: the growth was 128% in the assay on RPMI-8226 leukemia; 98.7% with OVCAR-8 ovarian; 101% in the assay on OVCAR-5 ovarian; 104% in the assay with OVCAR-4 ovarian; 103% in the assay with SK-OV-3 ovarian; 89.9% in the assay with IGROV1 ovarian. The growth is 96.4% in the assay with HS 578T breast; 98% in the assay with NCI/ADR-RES ovarian; 92.2% in the assay on T-47D breast; 108% in the assay with BT-549 breast; 103% in the assay with MDA-MB-435 melanoma; 94.4% in the assay with SW-620 colon. Also, the growth in the assay on MCF7 breast was 73.2%; in the assay on HCT-116 colon, 109%; in the assay on HCC-2998 colon, 107%; in the assay on KM12 colon it was 101%.
With `COc1ccc(-c2no[n+]([O-])c2Nc2ccccc2Br)cc1`, the growth with RPMI-8226 leukemia was 93.7%; with OVCAR-8 ovarian, 90.3%; in the assay on OVCAR-5 ovarian, 108%; in the assay with SK-OV-3 ovarian, 94.3%; with IGROV1 ovarian, 85.4%; with HS 578T breast, 88.9%. Also, the growth in the assay with NCI/ADR-RES ovarian was 94.9%; in the assay with T-47D breast it was 80%; in the assay with BT-549 breast, 113%; in the assay on MDA-MB-435 melanoma it was 107%; in the assay on SW-620 colon it was 101%; in the assay with MCF7 breast it was 84.9%. In addition, the growth in the assay with HCT-116 colon was 93.7%; with HCC-2998 colon it was 111%; in the assay on KM12 colon, 101%.
`CC1(C)CC[C@]2(C(=O)N3CCCN(CC#N)CC3)CC[C@]3(C)C(=CC[C@@H]4[C@@]5(C)CC[C@H](O)C(C)(C)[C@@H]5CC[C@]43C)[C@H]2C1`: the growth in the assay with RPMI-8226 leukemia is 19.9%; with OVCAR-8 ovarian, 55.7%; in the assay on OVCAR-5 ovarian, 84.1%; with OVCAR-4 ovarian it was 86.7%; in the assay on SK-OV-3 ovarian, 83.7%; in the assay with HS 578T breast, 78.8%. Also, the growth in the assay with NCI/ADR-RES ovarian is 57.2%; in the assay with T-47D breast, 52.1%; in the assay on BT-549 breast, 61.4%; in the assay on MDA-MB-435 melanoma, 59.8%; in the assay on SW-620 colon, 27.8%; in the assay with MCF7 breast, 5.68% (active). Besides, the growth with HCT-116 colon was -47.6% (active); in the assay with HCC-2998 colon, 71.2%; with KM12 colon, 54.1%.
Consider `COc1cc2c3c(n(CCCN4CCC[C@H]4C(N)=O)c(=O)c2cc1OC)-c1cc2c(cc1C3=O)OCO2`, for which the growth with RPMI-8226 leukemia was -26.3% (active); with OVCAR-8 ovarian it was -44.9% (active); in the assay on OVCAR-5 ovarian it was 26.6%; with OVCAR-4 ovarian, 21.7%; with SK-OV-3 ovarian, -22.7% (active); in the assay on HS 578T breast, 70.9%. Besides, the growth in the assay with NCI/ADR-RES ovarian was 9.81% (active); with T-47D breast, -11.4% (active); with BT-549 breast, 27.3%; in the assay on MDA-MB-435 melanoma it was 31.8%; in the assay with SW-620 colon, 19.7%; with MCF7 breast, -0.242% (active). Moreover, the growth with HCT-116 colon is 5.37% (active); in the assay with HCC-2998 colon it was 30.5%; in the assay with KM12 colon it was 26.1%.
